Laboratory results: PubChem BioAssay AID1347146 (National Center for Advancing Translational Sciences (NCATS), 2019)
Results filed as inconclusive are left out. Values without a mark were called inactive. Active and inactive are the calls of the source. Calls follow the shape of the dose curve; as a rule, active = well fitted inhibition curve with a large enough effect; inconclusive = small, poorly fitted or top-dose-only effect; inactive = no such curve, though single readings can be large or run the other way.

Target: Nicotinamide N-methyltransferase (Homo sapiens) (UniProt P40261)
Assay: qHTS Assay for Inhibitors of N-terminal methyltransferase 1 (NTMT1): NNMT MTaseGlo counterscreen assay;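 as to activity change, negative = inhibition: plate controls were DMSO without inhibitor for no effect and no-enzyme control for full effect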
Conditions: NNMT enzyme, MTase-Glo luminescence counterscreen; series mostly up to 57.1 µM; activity change, negative = inhibition: at the top concentration
How it was run: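 Luminescent MTase-Glo read-out of SAH from nicotinamide methylation: 1 µM nicotinamide, 100 µM SAM, 125 nM NNMT, 30 min RT after ~15 min compound preincubation. Values normalized to no-enzyme/DMSO controls, Hill-fitted.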
Potency is read from the fitted curve at half-maximal effect.

Nicotinamide N-methyltransferase (Homo sapiens), sequence (P40261 whole entry, looked up): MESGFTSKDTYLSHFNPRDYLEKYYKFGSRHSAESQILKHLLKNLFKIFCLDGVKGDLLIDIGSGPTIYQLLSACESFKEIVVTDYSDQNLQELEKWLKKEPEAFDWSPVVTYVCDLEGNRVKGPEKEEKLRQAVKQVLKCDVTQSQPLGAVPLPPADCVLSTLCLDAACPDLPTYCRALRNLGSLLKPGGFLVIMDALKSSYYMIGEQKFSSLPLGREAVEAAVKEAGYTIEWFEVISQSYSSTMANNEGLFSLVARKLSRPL

Compound | activity change, negative = inhibition | Potency
N#CC(C#N)=C(N)/C(C#N)=C/c1ccc(O)cc1 | -11% | –
CCN1CCC[C@H]1CNC(=O)c1cc(S(N)(=O)=O)ccc1OC | -5.75% | –
CCCCC#Cc1nc(NC)c2ncn([C@@H]3O[C@H](CO)[C@@H](O)[C@H]3O)c2n1 | -8.74% | –
CN1Cc2sccc2C(c2ccc(O)c(O)c2)C1 (configuration not stated) | -7.5% | –
O=C(O)Cc1ccc(O)c(O)c1 | -4.93% | –
COc1ccccc1CNCCCCCCNCCCCCCCCNCCCCCCNCc1ccccc1OC | -15.9% | –
CN(C)c1ccc(/C=C2\C(=O)Nc3ccccc32)cc1 | – | 10 µM (active)
CCN(CC)CCNC(=O)c1c(C)[nH]c(/C=C2\C(=O)Nc3ccc(F)cc32)c1C | -14.6% | –
NC(Cc1c[nH]c2ccc(O)cc12)C(=O)O (configuration not stated) | -8.98% | –
OCC1OC(n2cnc3c(NCc4ccco4)ncnc32)C(O)C1O (configuration not stated) | 50.2% | –
Nc1ncnc2c1[nH]c(=S)n2C1OC(CO)C(O)C1O (configuration not stated) | 25.9% | –
COc1cc2c(NC3CCN(C)CC3)nc(N3CCCCC3)nc2cc1OCCCN(C)C | -16.6% | –
CN(C)C(=O)/N=N/C(=O)N(C)C | -12.6% | –
CC(C)COCC(CN(Cc1ccccc1)c1ccccc1)N1CCCC1 (configuration not stated) | -7.75% | –
CN(C)CCCC1(c2ccc(F)cc2)OCc2cc(C#N)ccc21 (configuration not stated) | -12.4% | –
OCCN1CCN(CC/C=C2/c3ccccc3Sc3ccc(C(F)(F)F)cc32)CC1 | -10.3% | –
CC(C)NCC(O)c1ccc(O)c(O)c1 (configuration not stated) | -11.3% | –
CC[N+](CC)(CC)CCOc1cccc(OCC[N+](CC)(CC)CC)c1OCC[N+](CC)(CC)CC | -11.5% | –
Brc1c(NC2=NCCN2)ccc2nccnc12 | -12.4% | –

Compound | activity change, negative = inhibition | Potency
CCC(CC)n1ccc2c(C(=O)NCc3c(C)cc(C)[nH]c3=O)cc(C#N)cc21 | -10.6% | –
CCCCCCCCCCCCCCCCCC(=O)OC(CC(=O)O)C[N+](C)(C)C (configuration not stated) | -11.9% | –
CSc1nc(N)c2ncn([C@@H]3O[C@H](COP(=O)(O)OP(=O)(O)OP(=O)(O)O)[C@@H](O)[C@H]3O)c2n1 | -12.5% | –
C[C@]12C[C@H](O)[C@H]3[C@@H](CCC4=CC(=O)CC[C@@]43C)[C@@H]1CC[C@@H]2C(=O)CO | -13.2% | –
O=C1NC(=O)C(c2ccccc2[N+](=O)[O-])=C1Nc1ccc(O)c(Cl)c1 | -29.5% | –
Nc1nc(=S)c2ncn([C@@H]3O[C@H](CO)[C@@H](O)[C@H]3O)c2[nH]1 | -12.2% [at 38.3 µM] | –
COC(=O)[C@H]1[C@H]2C[C@H]3c4[nH]c5ccccc5c4CCN3C[C@H]2CC[C@@H]1O | -21% | –
COc1cc2nc(N3CCCN(C)CC3)nc(N3CCN(C)CC3)c2cc1OC | -10.6% | –
Nc1ccc(CCNc2ncnc3c2ncn3C2OC(CO)C(O)C2O)cc1 (configuration not stated) | -8.43% | –
COc1cc(CNC(=O)CCCCCCC(C)C)ccc1O | -12.2% | –
Cc1cc2c(cc1Cl)N(C(=O)Nc1ccc(Oc3cccnc3C)nc1)CC2 | -5.64% | –
CSc1ccc(C(=O)c2[nH]c(=O)[nH]c2C)cc1 | -13.4% | –
COc1cc2nc(N3CCOCC3)nc(NC(C)C)c2cc1OC | -19.8% | –
Nc1ccnc2c1ncn2[C@@H]1O[C@H](CO)[C@@H](O)[C@H]1O | – | 14.1 µM (active)
CC(Cc1ccc(O)c(O)c1)C(C)Cc1ccc(O)c(O)c1 (configuration not stated) | – | 39.8 µM (active)
COc1cc(/C=C(\C#N)C(=O)Nc2nnc(C(F)(F)F)s2)ccc1OCc1ccc(C(F)(F)F)cc1C(F)(F)F | -13.8% | –
N=c1c[n+](N2CCOCC2)[n-]o1 | -13.7% | –
Oc1ccc2ccccc2c1SSc1c(O)ccc2ccccc12 | -21.1% | –
